# From PubChem BioAssay (NCI)
# The panel holds about 79,000 compounds, 15% with a hit somewhere; the sample as a whole holds those more often. Values without a mark were called inactive. Activity calls are given as the source filed them. No stated cut-off is given here; in the data, active means growth inhibition above about 70%; inactive means the rest.
# Tests used:
# [1] = NCI Yeast Anticancer Drug Screen. Data for the rad50 strain (AID 155);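 further: 0% = growth of vehicle-only cultures of the same strain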; details: S. cerevisiae rad50 strain growth inhibition; at 50.0 µM; active compounds read high
# Outline: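 A DNA repair-deficient yeast mutant serves as the test organism; compound-induced growth inhibition is calculated against vehicle-treated cells.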
# [2] = NCI Yeast Anticancer Drug Screen. Data for the mec2-1 strain (AID 157); details: S. cerevisiae mec2-1 strain, at 50.0 µM, active compounds read high
# Outline: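 Using mec2-1 yeast: add compound, measure growth, express inhibition versus vehicle-treated cultures.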
# [3] = NCI Yeast Anticancer Drug Screen. Data for the sgs1 mgt1 strain (AID 161);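 further: 0% = growth of cultures given vehicle only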; details: S. cerevisiae sgs1 mgt1 strain, at 50.0 µM, active compounds read high
# Outline: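 Growth of a repair-deficient yeast mutant was monitored after compound treatment and expressed as inhibition relative to vehicle-treated cultures.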
# [4] = NCI Yeast Anticancer Drug Screen. Data for the cln2 rad14 strain (AID 165);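 further: 0% = growth equal to vehicle treated cultures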; details: S. cerevisiae cln2 rad14 strain, at 50.0 µM, active compounds read high
# Outline: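 Yeast strain cln2 rad14, bearing defects in cell cycle control and DNA repair, serves as the test system; values reflect growth inhibition compared with vehicle.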
# [5] = NCI Yeast Anticancer Drug Screen. Data for the bub3 strain (AID 167); details: S. cerevisiae bub3 mutant strain, at 50.0 µM, active compounds read high
# Outline: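 Inhibition values come from growth of compound-treated mutant yeast normalised to vehicle-treated controls.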
# [6] = NCI Yeast Anticancer Drug Screen. Data for the mlh1 rad18 strain (AID 175); details: S. cerevisiae mlh1 rad18 strain growth inhibition; at 50.0 µM; active compounds read high
# Outline: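 Steps: expose repair-defective yeast to compound; measure growth; express inhibition against vehicle-treated controls.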
Structure (SMILES),growth inhibition [1] [%],growth inhibition [2] [%],growth inhibition [3],growth inhibition [4] [%],growth inhibition [5],growth inhibition [6]
COc1cc(/C=C2\N=C(C)N(n3c(-c4ccccc4)nc4ccccc4c3=O)C2=O)cc(OC)c1OC,-20.4,19.6,29.6%,2.7,16.2%,7.3%
O=C(/C=C/c1ccccc1)CC1OC(=O)c2ccccc21 (stereo not given),14.3,-15.9,10.3%,23.1,3.15%,-20.9%
Cn1c(=O)oc2cc([N+](=O)[O-])c(Cl)cc21,-2.9,4.25,-0.85%,-1.35,-6.6%,6.75%
O=C(O)c1cccc([N+](=O)[O-])c1C(=O)O,15.3,11.3,11.4%,7.9,-1.9%,17.2%
O=C1C=C(c2ccccc2)Sc2ccccc2N1,25.9,34.5,19.1%,-1.4,26.1%,53.2%
Nc1nc2sc3ccccc3c(=O)n2n1,-10.7,-31.9,11.5%,19.1,-3.2%,-9.85%
Cc1cc2nc3c(C(O)C(O)C(O)CO)nn(-c4ccccc4)c3nc2cc1C (stereo not given),-2.55,5.05,-9.25%,-15.6,-5.05%,16.1%
COc1ccc(/C=C/C(=O)C(CN(C)C)CN(C)C)cc1OC,-0.95,-6.7,-25.2%,-4.8,-6.55%,-16.4%
CN(C)c1ccc(/C=N/NC(=S)Nc2cccc3cccnc23)cc1,18.6,-3.05,1.4%,20.3,20.6%,-2.8%
N#CCCN(c1ccc(C=Nc2ccccc2Cl)cc1)S(=O)(=O)c1ccccc1,-18.1,-9.8,-13.7%,4.25,-6.5%,16.2%
CC(C)S1=C2C(=O)CC(C)(C)CC2=Nc2ccccc21 (stereo not given),7.65,-0.65,2.95%,-1.45,15.8%,-27.9%
Cc1c(N)nc(C(CC(N)=O)NCC(N)C(N)=O)nc1C(=O)NC(C(=O)NC(C)C(O)C(C)C(=O)NC(C(=O)NCCc1nc(-c2nc(C(=O)NCCC[S+](C)CC(N)=O)cs2)cs1)C(C)O)C(OC1OC(CO)C(O)C(O)C1OC1OC(CO)C(O)C(OC(N)=O)C1O)c1cnc[nH]1 (stereo not given),63.9,58.9,71.7% (active),56.9,80% (active),75.7% (active)
CC(CO)CCC(O)C(C)(O)C1CCC2(O)C3=CC(=O)C4CC(O)C(O)CC4(C)C3CCC12C (stereo not given),4.05,-23.5,10.2%,7.75,17.8%,-68.2%
CCCCCCCCCC(=O)N/N=C/c1cccs1,0.95,24.2,3.9%,-12.7,35.8%,15.3%
O=S(=O)(O)CCCCBr,3.6,-31.4,16.8%,-5,-3%,13.5%
c1ccc(COC2COC(c3ccccc3)OC2)cc1 (stereo not given),5.95,-35,0.7%,16.9,7.45%,3.15%
BrCCCC1CCCCC1,-23.6,-41.7,-13.2%,2.1,-14.6%,-14.7%
CC12CCCCC1C(C(C)(C)OC(=O)c1ccc([N+](=O)[O-])cc1)CC2 (stereo not given),15,8.2,17.4%,-8.85,12.6%,21.1%
NC(N)=Nc1cccc2c1CC=CC2,0.2,-3.45,-5.3%,-5.7,2%,-0.2%
CC1OC(O[C@H]2CC[C@]3(C)[C@H]4CC=C5[C@@H]6[C@@H](C)[C@H](C)CC[C@]6(C(=O)O)CC[C@@]5(C(=O)O)[C@]4(C)CC[C@H]3C2(C)C)C(O)C(O)C1O (stereo not given in full),-17.5,-9.8,-10.6%,-5.7,-13.7%,-58.5%

Structure (SMILES),growth inhibition [1] [%],growth inhibition [2] [%],growth inhibition [3],growth inhibition [4] [%],growth inhibition [5],growth inhibition [6]
O=C1O[C@@H](c2ccccc2)C[C@@H]1CN1CCOCC1,24.4,13.7,22.7%,26.1,3.15%,15.1%
OCc1c(CO)c(-c2ccc(Cl)c(Cl)c2)n2c1CCC2,13.4,2.4,8.1%,14.9,-0.2%,51%
O=[N+]([O-])c1cccc(S(=O)(=O)NC2c3ccccc3Oc3ccccc32)c1,22,-3.65,26.9%,21.4,-10.7%,24.8%
CCOC(=O)C1=C(C)OC(C)(OC(C)=O)C1=O (stereo not given),14.1,-1.9,2.8%,-25.9,-6.9%,13.8%
COC(c1ccccc1)c1ccccc1,-21.1,4.9,29.5%,-16.4,1.75%,-8%
CSc1cc2c(cc1[N+](=O)[O-])C(=O)c1ccccc1-2,-1.85,5.75,0.8%,0.6,4.05%,5.6%
COC1=CC(=O)C(c2cc(O)c(OC)cc2O)=CC1=O,-0.15,4.45,-3.65%,-8.65,4.5%,5.2%
NC1=NN(O)C2=CC(Br)C=CC2=N1 (stereo not given),10.3,-7.4,11.6%,7.55,43.1%,22.4%
CCOC(=O)/C=C(/C)N(CC)CC,23.9,-4,12.2%,11.3,-5.05%,19.9%
CC1=NOC2(C1)/C(=N/O)CCC/C2=N\O (stereo not given),-3.65,-25.1,-1.5%,20.9,-11.6%,0.45%
CNC(=O)OCc1c(COC(=O)NC)c2n(c1C)CCS2(=O)=O,-1.25,-18.3,-8.15%,-9.95,0.35%,15.2%
O=C(Nc1ccc(C(F)(F)F)cc1[N+](=O)[O-])C(=O)Nn1c(=S)[nH]c2ccccc2c1=O,20.3,11.7,-4.65%,18.5,7.9%,23.1%
CC(=O)N(C(C)=O)n1c(Cc2ccc(Cl)cc2)nn(C(C)=O)c1=O,7.85,-15.1,-9.2%,4.5,10.7%,-7.6%
CCCc1nc(N)[nH]c(=O)c1I,-26,-9.1,-15.1%,5.3,7.8%,0.45%
O=C(OCCN=C1c2ccccc2CCc2ccccc21)c1ccccc1,-12.2,-6.45,18.9%,6.8,37.3%,0.4%
CCNc1nc2c(ncn2C2CC(O)C(COP(=O)(O)O)O2)c(=O)[nH]1 (stereo not given),18.9,15.2,27.3%,11.8,13.2%,-16.1%
COC1=CC(=C(C#N)C(=Nc2ccccc2)SC)C=C(OC)C1=O,34.1,19.1,48.9%,15.3,20.6%,43.6%
CN[C@H]1CC[C@]23C[C@]24CC[C@]2(C)[C@@H]([C@H](C)N(C)C)CC[C@@]2(C)[C@@H]4CC[C@H]3C1(C)C,1.3,-4.65,9.2%,6.35,8.25%,-63.8%
C[n+]1ccc2c(Br)cccc2c1,-1.8,-14.9,-6.45%,-12.7,-1%,13.5%
Oc1ccccc1-n1nc2ccc3nonc3c2n1,-16.8,-61.1,-38.9%,-35.9,-1%,-40.5%
